Measurements taken from the OligoGym collection.
Also: reference of the scale not given here.

What follows are sequences tested against FAM73A (assay: pooled miR-30 sensor sort-seq; sequence = guide strand). Conditions: shRNA.
For TTAAGTATAAGTTCTCTGGAGT, the sensor-assay potency score (higher = more potent) was -0.00837. With TACTGGAACAACTTGAACCTTT the sensor-assay potency score (higher = more potent) was 0.0533. TGTACTTGAATAGCGCACCTTC gave a sensor-assay potency score (higher = more potent) of 0.381. TAGACAACTACTTGTATGCCTC was tested, and the sensor-assay potency score (higher = more potent) was -0.255. TTGAACCTTTGTCTGATGCTGC gave a sensor-assay potency score (higher = more potent) of 0.182. Work on TAATATCATCTTCATCTGCTTT yielded a sensor-assay potency score (higher = more potent) of -0.807. Work on TTCTGTTTCAGCACCGACCAAC yielded a sensor-assay potency score (higher = more potent) of -0.471. TTTAATATCATCTTCATCTGCT was tested, and the sensor-assay potency score (higher = more potent) was 0.76. In the case of AACAACTTGAACCTTTGTCTGA, the sensor-assay potency score (higher = more potent) is reported as -0.33. Work on TTGAATAGCGCACCTTCTCAAA yielded a sensor-assay potency score (higher = more potent) of -1.12.

What follows are sequences tested against FAM75A3 in the same assay as above. Conditions: shRNA.
TGATTCGTCCTGAAGCTGCATC was tested, and the sensor-assay potency score (higher = more potent) was -0.869. Work on TTCGTCCTGAAGCTGCATCAGA yielded a sensor-assay potency score (higher = more potent) of -0.939. In the case of TGGTGATTCGTCCTGAAGCTGC, the sensor-assay potency score (higher = more potent) is reported as -1.37. TTCACTAACAACCTCCTCCATA showed a sensor-assay potency score (higher = more potent) of -0.534. In the case of AAATTCACTAACAACCTCCTCC, the sensor-assay potency score (higher = more potent) is reported as 0.396. For TAAACTTCTCACTCTTGTGAAT, the sensor-assay potency score (higher = more potent) was -1.14.
